Among all 69,000 compounds or so, about 1,000 (1.4%) showed an effect of 50% or more. The full list was thinned out, with strong results kept by preference.
Tested on: Leishmania donovani
Assay: Leishmania intramacrophage assay
Type: functional, organism-based
Parameters: scale not given: in the data most compounds retested in dose-response had high values

Compound: CC(=O)N1C[C@H]2C3(CCN(S(C)(=O)=O)CC3)CC[C@@]2(C(=O)N(C)C)C1
- Percent Effect (30.3 µM, […]): -12.02%

Compound: COc1ccccc1N1CC(NC(=O)c2cc(C(C)C)nn2C)CC1=O (stereo not given)
- Percent Effect (30.3 µM, […]): 57.19%

Compound: COCCN1CCC(Nc2ccc(C#N)cc2F)CC1
- Percent Effect (30.3 µM, […]): 26.49%

Compound: Cn1cc(-c2nnn3c2COC(CNC(=O)c2cccs2)C3)cn1 (stereo not given)
- Percent Effect (30.3 µM, […]): 37.28%

Compound: Cc1nc(CN2CCCC(NCCOc3ccccc3)C2)no1 (stereo not given)
- Percent Effect (30 µM, 30.03 µM): 33.1%

Compound: CC1(C(=O)NC2CCCC2)CCCN(c2ncccn2)C1 (stereo not given)
- Percent Effect (30.3 µM, […]): 2.815%

Compound: CS(=O)(=O)NC[C@]12COC[C@H]1CN(CCc1ccccc1)C2.O=C(O)C(F)(F)F
- Percent Effect (30.3 µM, […]): 17.9%

Compound: CS(=O)(=O)NC[C@]12COC[C@H]1CN(CC1CCC1)C2.O=C(O)C(F)(F)F
- Percent Effect (30.3 µM, […]): 80.19%

Compound: CS(=O)(=O)NC[C@]12COC[C@H]1CN(CC1CCCC1)C2.O=C(O)C(F)(F)F
- Percent Effect (30 µM, 30.03 µM): -6.018%

Compound: O=C(Nc1cnccn1)[C@H]1CC[C@@H]2[C@@H](CCN2Cc2ccccn2)O1.O=C(O)C(F)(F)F
- Percent Effect (30.3 µM, […]): 28.13%

Compound: CC(O)CCN(C)C(=O)Nc1cccc(F)c1 (stereo not given)
- Percent Effect (30.3 µM, […]): 1.493%

Compound: Clc1ccccc1C1(c2ccnc(C3CCCC3)n2)CCNCC1
- Percent Effect (30.3 µM, […]): 99.4%

Compound: Cl.Cl.c1ccc2c(c1)C(NC1CCCC1)CC21CCNCC1 (stereo not given)
- Percent Effect (30.3 µM, […]): 32.48%

Compound: Cl.Clc1ccccc1CN1CCc2nc(C3CCNCC3)ncc2C1
- Percent Effect (30.3 µM, […]): 3.749%

Compound: Cl.Clc1cccnc1OC1CCNCC1
- Percent Effect (30.3 µM, […]): 14.95%

Compound: OC1(CN2CCC(Cc3ncccn3)CC2)CCOCC1
- Percent Effect (30.3 µM, […]): 5.693%

Compound: Cl.Clc1ccccc1CN1CCc2nc(C3CCCNC3)ncc2C1 (stereo not given)
- Percent Effect (30.3 µM, […]): 6.249%

Compound: c1ccc2ncc(CC3CCNCC3)cc2c1
- Percent Effect (30.3 µM, […]): -17.37%

Compound: Clc1ccccc1C1(c2ccnc(CC3CC3)n2)CCNCC1
- Percent Effect (30 µM, 30.03 µM): 93.39%

Compound: Clc1ccccc1C1(c2ccnc(C3CC3)n2)CCNCC1
- Percent Effect (30.3 µM, […]): 94.79%

Compound: Cn1cc(-c2cnc(N3CCOCC3)nc2)cc1C(=O)N1CCCC1
- Percent Effect (30.3 µM, […]): 13.22%

Compound: O=C(NCc1ccccc1-n1cccn1)N1CCC(N2CCCC2)C1 (stereo not given)
- Percent Effect (30 µM): 13.6%

Compound: O=S(=O)(NC1=NCN(CCc2ccccc2)CN1)c1ccc(F)cc1
- Percent Effect (30.3 µM, […]): 1.728%

Compound: CCc1cc(C(=O)N2CCC(C3CCN(c4ncccn4)CC3)C2)on1 (stereo not given)
- Percent Effect (30.3 µM, […]): 4.034%

Compound: Cc1nc(NCCc2ccccc2)cc(C(=O)N2CCOCC2)n1
- Percent Effect (30.3 µM, […]): 21.35%

Compound: CCn1c(-c2ccccc2)nn(CC(=O)NCCc2c[nH]cn2)c1=O
- Percent Effect (30.3 µM, […]): 22.36%

Compound: Cc1cc(=O)c(C(=O)N(C)Cc2ccc(Cl)c(F)c2)c[nH]1
- Percent Effect (30.3 µM, […]): 24.44%

Compound: Cc1cnn(C2CCCN(C(=O)c3cn4ccccc4n3)C2)c1 (stereo not given)
- Percent Effect (30 µM): -3.479%

Compound: CCNC(=O)CN1CCN(Cc2nc3c(F)cccc3n2CC)CC1
- Percent Effect (30 µM): 25.75%

Compound: Cn1cc(CCCN2CCN(Cc3cccc(O)c3)CC2)cn1
- Percent Effect (30.3 µM, […]): 7.791%

Compound: Cc1nc(C)c(C)c(NCc2cnn3cccnc23)n1
- Percent Effect (30.3 µM, […]): 15.17%

Compound: Cc1ccc(O)c(CNc2cccc(CN3CCSCC3)c2)n1
- Percent Effect (30.3 µM, […]): 6.923%

Compound: Cc1nc(CN2C(=O)CCC23CCN(Cc2cccn2C)CC3)cs1.O=C(O)C(F)(F)F.O=C(O)C(F)(F)F
- Percent Effect (30.3 µM, […]): 2.496%

Compound: N#CCCN(CC1CCOC1)Cn1ccc(-c2ccccc2)n1 (stereo not given)
- Percent Effect (30.3 µM, […]): 16.63%

Compound: CC(C)c1n[nH]c(C(=O)NC(C)c2ccncc2)c1Br (stereo not given)
- Percent Effect (30 µM): 13.54%

Compound: COc1ccncc1NC(=O)c1[nH]nc(C(C)C)c1Br
- Percent Effect (30.3 µM, […]): 16.78%

Compound: CC(C)c1n[nH]c(C(=O)Nc2ccncc2)c1Br
- Percent Effect (30 µM, 30.03 µM): 62.71%

Compound: NC1CCCCN(Cc2cc(-c3ccccc3OC(F)(F)F)no2)C1 (stereo not given)
- Percent Effect (30.3 µM, […]): 99.07%

Compound: OC1COCCN(Cc2cc(-c3ccccc3OC(F)(F)F)no2)C1 (stereo not given)
- Percent Effect (30.3 µM, […]): -21.47%

Compound: N[C@@H]1CCN(Cc2cc(-c3ccccc3OC(F)(F)F)no2)C[C@H]1O
- Percent Effect (30.3 µM, […]): 12.53%

Compound: COc1ccc(C)cc1CN1CCC(c2cc3ncccc3cn2)CC1.Cl
- Percent Effect (30.3 µM, […]): 41.3%

Compound: CS(=O)(=O)N1CCC(C(=O)Nc2nnc(C(F)(F)F)[nH]2)CC1
- Percent Effect (30.3 µM, […]): 1.048%

Compound: COC[C@@H]1CCCN1C(=O)c1cc(-c2ccc(OC)cc2)n[nH]1
- Percent Effect (30.3 µM, […]): 15.18%

Compound: Cc1nnc(CN(C)S(=O)(=O)c2ccc(Br)cc2Cl)n1C
- Percent Effect (30.3 µM, […]): 25.06%

Compound: CN1CCC(N(Cc2ccco2)S(=O)(=O)c2ccc(Br)cc2Cl)CC1
- Percent Effect (30.3 µM, […]): 87.02%

Compound: CN(Cc1nnc2n1CCC2)S(=O)(=O)c1cc(Br)ccc1Br
- Percent Effect (30.3 µM, […]): 22.5%

Compound: CN1CCC(N(Cc2ccco2)S(=O)(=O)c2cc(Br)ccc2Br)CC1
- Percent Effect (30.3 µM, […]): 95.6%

Compound: CN1CCC(N(Cc2ccco2)S(=O)(=O)c2ccc(Cl)cc2)CC1
- Percent Effect (30.3 µM, […]): 24.1%

Compound: O=c1cc(CN(Cc2ccco2)C2CC2)nc2ccc(Br)cn12
- Percent Effect (30.3 µM, […]): 12.01%

Compound: Cc1ccc(NCCCNC(=O)C2CCCN(Cc3ccco3)C2)nc1 (stereo not given)
- Percent Effect (30.3 µM, […]): -17.24%
